The values below come from PubChem BioAssay (EPA / NIEHS).

As a reminder, the AC50 is the concentration at which the activity in the assay is half-maximal.

Structures are written as SMILES. Calls of active or inactive are those of the source. The calls were made as follows: active = hit-call score of the fitted dose curve at least 0.9, where 1 is the maximum; inactive = score below 0.9.

Read-out in the first experiment: Monokine induced gamma interferon (MIG), CXCL9 (gene 4283)
The experiment in a line: BSK_BE3C_MIG: BioMAP Diversity Plus: BE3C Assay for Monokine induced gamma interferon (MIG) Biomarker Activity (AID 2283035).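 As to outcome: MIG protein measured by ELISA in BE3C cultures after 24 h of dosing.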 Particulars: primary human bronchial epithelial cells; actives raise or lower the signal. In outline:
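hu bronchial epithelial 1° cells, 24 h cpd; MIG by ELISA; bidirectional fit, DMSO = baseline.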
As for `Clc1cccc(Cl)c1Cl`, the outcome was inactive.

In the case of `Cc1cccc(OP(=O)(Oc2cccc(C)c2)Oc2cccc(C)c2)c1`, the result was inactive.

With `c1ccc2sc(SNC3CCCCC3)nc2c1`, the result was inactive.

Consider `OCCCCO`, for which the result was inactive.

With `CC(C)O.CC(C)O.OCCN(CCO)CCO.OCCN(CCO)CCO.[Ti]`, the outcome was inactive.

Take `Oc1c(Br)cc(Br)cc1Br`: the outcome was inactive.

Take `Clc1cccc(Cl)c1`: the result was inactive.

For `CC(C)N(C(=O)CCl)c1ccccc1`, the outcome was inactive.

In the case of `Nc1ccc(N)cc1`, the outcome was inactive.

`Oc1cccc(-c2ccccc2)c1`: the result was inactive.

As to `COCC(=O)N(c1c(C)cccc1C)[C@H](C)C(=O)OC`, the result was inactive.

For the molecule `O=C1C=CC(=O)c2ccccc21`, the concentration at half-maximal activity (AC50) was 6.51 µM (active).

Turning to `Cc1cc(Cl)ccc1N`, the outcome was inactive.

As to `O=C(Cc1ccccc1)OCCc1ccccc1`, the result was inactive.

Take `O=c1oc2ccccc2c(O)c1C(CC(O)c1ccc(-c2ccc(Br)cc2)cc1)c1ccccc1` (stereo not drawn): the AC50 is 10.5 µM (active).

Consider `Oc1ccc(Cc2ccc(O)cc2)cc1`, for which the outcome was inactive.

For `Cc1c([N+](=O)[O-])c(C)c([N+](=O)[O-])c(C(C)(C)C)c1[N+](=O)[O-]`, the result was inactive.

Regarding `CC(C)(COCC1CO1)COCC1CO1` (stereo not drawn), the result was inactive.

For `CCOC(=O)CC(=O)CCl`, the result was inactive.

On to `CCCCCCCCCCCCN(C)C`, for which the outcome was inactive.

In the case of `CCOP(=S)(OCC)SCS(=O)(=O)C(C)(C)C`, the outcome was inactive.

Read-out in another experiment: Transforming growth factor beta 1 (TGFb1), TGFB1 (gene 7040)
The experiment in a line: BSK_BE3C_TGFb1: BioMAP Diversity Plus: BE3C Assay for Transforming growth factor beta 1 (TGFb1) Biomarker Activity (AID 2283036;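 as to outcome: TGF-b1 protein level measured by ELISA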). The following applies: primary human bronchial epithelial cells; actives raise or lower the signal. An outline of the steps: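 TGF-b1 measured via ELISA, 24 h after chemical dosing of human bronchial epithelial cells (BE3C). Overt cytotoxicity assessed in parallel by SRB (0.1%, TCA-fixed, 560 nm); analysis bidirectional relative to DMSO.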
Regarding `O=C(O)C1(c2ccc3c(c2)OC[C@H](Cc2ccc(-c4ccccc4)cc2)[C@H]3O)CCCC1`, the AC50 was 13 µM (active).

Turning to `N#Cc1cccnc1`, the outcome was inactive.

On to `Cc1cc(Cl)ccc1OC(C)C(=O)O` (stereo not drawn), for which the outcome was inactive.

On to `O=C(CCl)NCO`, for which the result was inactive.

Turning to `Nc1c(Oc2ccccc2)cc(O)c2c1C(=O)c1ccccc1C2=O`, the outcome was inactive.

Regarding `Oc1cc(Cl)c(Cl)cc1Cl`, the outcome was inactive.

On to `C[C@]12CC[C@@H](O)C[C@@H]1CC[C@@H]1[C@@H]2CC[C@]2(C)C(=O)CC[C@@H]12`, for which the result was inactive.

With `CCC(C)(C#N)N=NC(C)(C#N)CC` (stereo not drawn), the outcome was inactive.

On to `NC(=O)CCl`, for which the outcome was inactive.

On to `CCCCN(CCCC)C(=S)[S-].CCCCN(CCCC)C(=S)[S-].[Ni+2]`, for which the result was inactive.

For the molecule `CCCCCCCCCCCCc1cccc(S(=O)(=O)O)c1`, the AC50 is 5.79 µM (active).

On to `O=C(N[C@H]1CN2CCC1CC2)c1ccc2c(c1)OCCO2`, for which the outcome was inactive.

On to `Clc1cccc(Cl)c1Cl`, for which the result was inactive.

Take `Cc1cccc(OP(=O)(Oc2cccc(C)c2)Oc2cccc(C)c2)c1`: the outcome was inactive.

Turning to `c1ccc2sc(SNC3CCCCC3)nc2c1`, the result was inactive.

With `CC(C)O.CC(C)O.OCCN(CCO)CCO.OCCN(CCO)CCO.[Ti]`, the result was inactive.

Regarding `Oc1c(Br)cc(Br)cc1Br`, the outcome was inactive.

As to `Clc1cccc(Cl)c1`, the outcome was inactive.

Turning to `CC(C)N(C(=O)CCl)c1ccccc1`, the outcome was inactive.

Consider `Nc1ccc(N)cc1`, for which the result was inactive.

With `Oc1cccc(-c2ccccc2)c1`, the outcome was inactive.

`COCC(=O)N(c1c(C)cccc1C)[C@H](C)C(=O)OC`: the outcome was inactive.

As for `O=C1C=CC(=O)c2ccccc21`, the AC50 was 2.26 µM (active).

Consider `Cc1cc(Cl)ccc1N`, for which the result was inactive.

On to `O=c1oc2ccccc2c(O)c1C(CC(O)c1ccc(-c2ccc(Br)cc2)cc1)c1ccccc1` (stereo not drawn), for which the half-maximal activity concentration (AC50) is 0.144 µM (active).

For `Oc1ccc(Cc2ccc(O)cc2)cc1`, the outcome was inactive.

Take `Cc1c([N+](=O)[O-])c(C)c([N+](=O)[O-])c(C(C)(C)C)c1[N+](=O)[O-]`: the result was inactive.

Consider `CC(C)(COCC1CO1)COCC1CO1` (stereo not drawn), for which the result was inactive.

With `CCOC(=O)CC(=O)CCl`, the half-maximal activity concentration (AC50) is 5.96 µM (active).

For `CCCCCCCCCCCCN(C)C`, the outcome was inactive.

As for `CCOP(=S)(OCC)SCS(=O)(=O)C(C)(C)C`, the result was inactive.

Read-out in another experiment: Plasminogen activator inhibitor-1 (PAI1), SERPINE1 (gene 5054)
The experiment in a line: BSK_BE3C_PAI1: BioMAP Diversity Plus: BE3C Assay for Plasminogen activator inhibitor-1 (PAI1) Biomarker Activity (AID 2283037). The following applies: primary human bronchial epithelial cells; actives raise or lower the signal. In outline: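 In this multiplexed primary-cell system, bronchial epithelial cells receive test chemical and are sampled at 24 h. PAI-1 is read by ELISA, with DMSO serving as negative control for bidirectional fitting.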
`O=C(CCl)NCO`: the outcome was inactive.

For `Nc1c(Oc2ccccc2)cc(O)c2c1C(=O)c1ccccc1C2=O`, the AC50 is 2.43 µM (active).

As for `C[C@]12CC[C@@H](O)C[C@@H]1CC[C@@H]1[C@@H]2CC[C@]2(C)C(=O)CC[C@@H]12`, the result was inactive.

As for `CCC(C)(C#N)N=NC(C)(C#N)CC` (stereo not drawn), the outcome was inactive.

`CCCCN(CCCC)C(=S)[S-].CCCCN(CCCC)C(=S)[S-].[Ni+2]`: the result was inactive.

Consider `CCCCOC(=O)COC(=O)c1ccccc1C(=O)OCCCC`, for which the outcome was inactive.

For `CC(C)O.CC(C)O.OCCN(CCO)CCO.OCCN(CCO)CCO.[Ti]`, the result was inactive.

In the case of `CC(C)N(C(=O)CCl)c1ccccc1`, the outcome was inactive.

As for `O=C1C=CC(=O)c2ccccc21`, the AC50 is 3.25 µM (active).

As for `O=c1oc2ccccc2c(O)c1C(CC(O)c1ccc(-c2ccc(Br)cc2)cc1)c1ccccc1` (stereo not drawn), the half-maximal activity concentration (AC50) was 0.915 µM (active).

Consider `CCOC(=O)CC(=O)CCl`, for which the outcome was inactive.

On to `CCOP(=S)(OCC)SCS(=O)(=O)C(C)(C)C`, for which the outcome was inactive.

Read-out in the next experiment: urokinase plasminogen activator (uPA), PLAU (gene 5328)
Briefly: BSK_BE3C_uPA: BioMAP Diversity Plus: BE3C Assay for urokinase plasminogen activator (uPA) Biomarker Activity (AID 2283038).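 As to outcome: uPA protein level quantified by ELISA in cell cultures; uPA read one day after compound addition.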 The following applies: primary human bronchial epithelial cells; actives raise or lower the signal. In outline: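 Human primary bronchial epithelial cells were exposed to chemical for 24 h, then uPA levels were measured by ELISA. Responses were fitted bidirectionally against DMSO as negative control and baseline. Parallel SRB staining of total protein gauged overt cytotoxicity.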
As to `O=C(O)C1(c2ccc3c(c2)OC[C@H](Cc2ccc(-c4ccccc4)cc2)[C@H]3O)CCCC1`, the AC50 is 13.8 µM (active).

`N#Cc1cccnc1`: the outcome was inactive.

For the molecule `Cc1cc(Cl)ccc1OC(C)C(=O)O` (stereo not drawn), the outcome was inactive.

For `O=C(CCl)NCO`, the result was inactive.

Turning to `Nc1c(Oc2ccccc2)cc(O)c2c1C(=O)c1ccccc1C2=O`, the outcome was inactive.

Turning to `Oc1cc(Cl)c(Cl)cc1Cl`, the half-maximal activity concentration (AC50) is 26.2 µM (active).

With `C[C@]12CC[C@@H](O)C[C@@H]1CC[C@@H]1[C@@H]2CC[C@]2(C)C(=O)CC[C@@H]12`, the outcome was inactive.

As for `CCC(C)(C#N)N=NC(C)(C#N)CC` (stereo not drawn), the outcome was inactive.

With `NC(=O)CCl`, the result was inactive.

As to `CCCCN(CCCC)C(=S)[S-].CCCCN(CCCC)C(=S)[S-].[Ni+2]`, the result was inactive.

`CCCCOC(=O)COC(=O)c1ccccc1C(=O)OCCCC`: the outcome was inactive.

Take `CCCCCCCCCCCCc1cccc(S(=O)(=O)O)c1`: the AC50 was 28.4 µM (active).

For `O=C(N[C@H]1CN2CCC1CC2)c1ccc2c(c1)OCCO2`, the outcome was inactive.

Turning to `Clc1cccc(Cl)c1Cl`, the result was inactive.

Regarding `Cc1cccc(OP(=O)(Oc2cccc(C)c2)Oc2cccc(C)c2)c1`, the AC50 is 0.016 µM (active).

In the case of `c1ccc2sc(SNC3CCCCC3)nc2c1`, the outcome was inactive.

For `OCCCCO`, the outcome was inactive.

`CC(C)O.CC(C)O.OCCN(CCO)CCO.OCCN(CCO)CCO.[Ti]`: the result was inactive.

Consider `Oc1c(Br)cc(Br)cc1Br`, for which the outcome was inactive.

`Clc1cccc(Cl)c1`: the outcome was inactive.

`CC(C)N(C(=O)CCl)c1ccccc1`: the outcome was inactive.

For `Nc1ccc(N)cc1`, the result was inactive.

`Oc1cccc(-c2ccccc2)c1`: the result was inactive.

Take `COCC(=O)N(c1c(C)cccc1C)[C@H](C)C(=O)OC`: the result was inactive.

On to `O=C1C=CC(=O)c2ccccc21`, for which the half-maximal activity concentration (AC50) was 4.36 µM (active).

Consider `Cc1cc(Cl)ccc1N`, for which the result was inactive.

On to `O=C(Cc1ccccc1)OCCc1ccccc1`, for which the result was inactive.

On to `O=c1oc2ccccc2c(O)c1C(CC(O)c1ccc(-c2ccc(Br)cc2)cc1)c1ccccc1` (stereo not drawn), for which the half-maximal activity concentration (AC50) is 5.29 µM (active).

In the case of `Oc1ccc(Cc2ccc(O)cc2)cc1`, the result was inactive.

For `Cc1c([N+](=O)[O-])c(C)c([N+](=O)[O-])c(C(C)(C)C)c1[N+](=O)[O-]`, the result was inactive.

Take `CC(C)(COCC1CO1)COCC1CO1` (stereo not drawn): the outcome was inactive.

Regarding `CCOC(=O)CC(=O)CCl`, the AC50 is 4.09 µM (active).

Regarding `CCCCCCCCCCCCN(C)C`, the outcome was inactive.

Turning to `CCOP(=S)(OCC)SCS(=O)(=O)C(C)(C)C`, the result was inactive.
